ST2 inh = inhibitors of human ST2 (IL1RL1) binding to IL-33, primary screen, biochemical, AlphaLISA; AlphaLISA ST2-Fc/biotin-IL-33 interaction, 1 h; inhibition, % for hits at 17 µM; hit rate 2.3% among 78,000; Interleukin-1 receptor-like 1 (Homo sapiens), Q01638; AID 1259354, 2018; in the data active means inhibition above about 30%
Numbers stand for hits; n = inactive. The sample as a whole holds a higher share of hits than the screen did.

SMILES	ST2 inh
C=CCOc1ccc(/C=C2/SC(N3CCOCC3)=NC2=O)cc1	n
COc1ccc(/C=C2/C=C(c3ccc(C)cc3)OC2=O)cc1OC	32%
Brc1ccc(-c2noc(COc3ccccc3)n2)cc1	n
Nc1ccc(Cl)c(NC(=O)CC(=O)c2ccccc2)c1	n
O=c1c(-c2ccccc2CN2CCOCC2)ccc2n1C[C@H]1C[C@@H]2CN(Cc2ccc(F)cc2)C1	n
CCN1CCN(Cc2c(C)[nH]c3c(C)cc(C)cc3c2=O)CC1	n
O=C1OC(c2ccc(-c3ccccc3)cc2)=N/C1=C\c1ccccc1	n
O=C(c1ccco1)N1CCCCCC1	n
CCCc1nc(C(=O)NC2CC(=O)N(CCc3ccc(F)cc3)C2)cs1 (configuration not stated)	n
COc1ccccc1-n1cc2c([N+](=O)[O-])cc([N+](=O)[O-])cc2n1	35%
CC(=O)Nc1ccc(S(=O)(=O)N(CC2C(C)C=C(C)CC2C)C2CCCCC2)cc1 (configuration not stated)	32%
N=c1c2c(-c3ccccc3)c(-c3ccccc3)n(Cc3ccco3)c2ncn1Cc1ccco1	31.0%
Clc1ccc(-c2nnc3ccc(Cl)nn23)cc1	n
NC(N)=NS(=O)(=O)c1ccc(N=Cc2cc(Br)cc(Br)c2O)cc1	n
CC(CNC(=O)Cc1csc(-c2ccccc2)n1)n1cncn1 (configuration not stated)	n
C#CCSc1nc(N)c(C#N)c(-c2ccc(O)cc2)c1C#N	n
O=[N+]([O-])c1ccc(N2CCN(S(=O)(=O)c3ccc(Cl)cc3)CC2)cc1	35%
CC(=O)N(C1=C(N2CCCCC2)C(=O)c2ccccc2C1=O)c1cccc(Cl)c1	61.0%
CCCCc1ncc(CN2CCN(Cc3ccc(OCC)cc3)C(CCO)C2)[nH]1 (configuration not stated)	n
CCN1CCN(Cc2ccc(-c3ccccc3)cc2)CC1	n
O=C(C[C@@H]1O[C@H](CNS(=O)(=O)c2ccccc2)[C@@H](O)[C@H]1O)N1CCc2ccccc21	n
Cc1ccc(N=c2oc3ccc(Br)cc3cc2C(N)=O)cc1	n
O=[N+]([O-])c1ccc(C2SCCN2S(=O)(=O)c2ccc(I)cc2)cc1 (configuration not stated)	n
CCc1ccc(C2CC(c3ccc(F)cc3)n3nc(N)nc3N2)cc1 (configuration not stated)	n
CCN1/C(=c2/sc3nc4ccccc4n3c2=O)Sc2ccc(OC)cc21	n
SMILES	ST2 inh
O=C(COc1ccc(Br)cc1)N1CCCC1	n
Cc1sc2ncn(CC(=O)N3CCN(c4ccccc4Cl)CC3)c(=O)c2c1C	n
COc1ccccc1N1CCN(C(=O)c2ccc(F)cc2)CC1	n
O=C(O)CC(NC(=O)CC12CC3CC(CC(C3)C1)C2)C(F)(F)F (configuration not stated)	n
O=C(c1cc(O)c(O)c([N+](=O)[O-])c1)c1ccccc1F	n
CSc1nc2c(sc3ccccc32)c(=O)n1Cc1ccco1	n
CCOCCOC(=O)C1=C(C)NC2=C(C(=O)C(C(=O)OC)C(C)C2)C1c1ccccc1OC (configuration not stated)	n
O=[N+]([O-])c1ccc(N2CCCC2)cc1NCC1CCCO1 (configuration not stated)	30.0%
COc1ccc(/C=C2\N=C(c3cccc([N+](=O)[O-])c3)OC2=O)cc1	n
COc1ccc(NS(=O)(=O)c2ccc(N=Cc3cc(Br)ccc3O)cc2)nn1	n
CN(C)CCN1C(=O)C2C(c3ccccc3)C=CC(c3ccccc3)C2C1=O (configuration not stated)	n
Cc1ccc(C2(O)CCN(Cc3cc(=O)n4ccc(C)cc4n3)CC2)nc1	n
Cc1nc(-c2ccc(O)cc2)cs1	n
CCOc1ccccc1/C=C1\N=C(c2ccc(Cl)cc2)OC1=O	n
COc1ccc(CC(=O)N2CCC3(CC2)CC3C(=O)NCCCc2ccccc2)cc1OC (configuration not stated)	n
Cc1cc(CN2C(=O)C(=O)c3ccccc32)c(C)cc1CN1C(=O)C(=O)c2ccccc21	n
CCCS(=O)(=O)N1CCN(C(=O)c2cccc(OC)c2OC)CC1	n
N#Cc1ccc(C(=O)Nc2ccc(-c3nc4ccccc4s3)cc2)cc1	32%
CCCCn1c(CN2CCCC(C(=O)N3CCOCC3)C2)cnc1S(=O)(=O)CC (configuration not stated)	n
O=C(CN(C1CCCCC1)S(=O)(=O)c1ccc(Br)cc1)NC1CC1	n
CC(C)Cc1cc(CNC2CCCCCC2)no1	n
COc1ccc(OCc2ccc(F)cc2)c(/C=C2\C(=O)NN(c3ccccc3)C2=O)c1	n
COc1ccc(CNCCC2(c3ccccc3)CCOC(C(C)C)C2)cc1OC (configuration not stated)	n
O=C1OC(c2ccccc2Cl)=N/C1=C\C=C\c1ccccc1	34%
CC(=O)Nc1ccc(NC2=CC(=NS(=O)(=O)c3ccc(C)cc3)c3ccccc3C2=O)cc1	48.0%
